hNpr1 antagonist = human Npr1 receptor antagonism. Potency, µM (doses to about 46.3 µM), actives largely listed as inhibitors. actives 1.6% (n = 76,000). AID 1347048. HEK293 hNpr1 GloSensor cGMP, ANP-stimulated luminescence; also: nearly all actives have a fitted effect of over 60% in size
Target sequence (P16066 whole entry, looked up): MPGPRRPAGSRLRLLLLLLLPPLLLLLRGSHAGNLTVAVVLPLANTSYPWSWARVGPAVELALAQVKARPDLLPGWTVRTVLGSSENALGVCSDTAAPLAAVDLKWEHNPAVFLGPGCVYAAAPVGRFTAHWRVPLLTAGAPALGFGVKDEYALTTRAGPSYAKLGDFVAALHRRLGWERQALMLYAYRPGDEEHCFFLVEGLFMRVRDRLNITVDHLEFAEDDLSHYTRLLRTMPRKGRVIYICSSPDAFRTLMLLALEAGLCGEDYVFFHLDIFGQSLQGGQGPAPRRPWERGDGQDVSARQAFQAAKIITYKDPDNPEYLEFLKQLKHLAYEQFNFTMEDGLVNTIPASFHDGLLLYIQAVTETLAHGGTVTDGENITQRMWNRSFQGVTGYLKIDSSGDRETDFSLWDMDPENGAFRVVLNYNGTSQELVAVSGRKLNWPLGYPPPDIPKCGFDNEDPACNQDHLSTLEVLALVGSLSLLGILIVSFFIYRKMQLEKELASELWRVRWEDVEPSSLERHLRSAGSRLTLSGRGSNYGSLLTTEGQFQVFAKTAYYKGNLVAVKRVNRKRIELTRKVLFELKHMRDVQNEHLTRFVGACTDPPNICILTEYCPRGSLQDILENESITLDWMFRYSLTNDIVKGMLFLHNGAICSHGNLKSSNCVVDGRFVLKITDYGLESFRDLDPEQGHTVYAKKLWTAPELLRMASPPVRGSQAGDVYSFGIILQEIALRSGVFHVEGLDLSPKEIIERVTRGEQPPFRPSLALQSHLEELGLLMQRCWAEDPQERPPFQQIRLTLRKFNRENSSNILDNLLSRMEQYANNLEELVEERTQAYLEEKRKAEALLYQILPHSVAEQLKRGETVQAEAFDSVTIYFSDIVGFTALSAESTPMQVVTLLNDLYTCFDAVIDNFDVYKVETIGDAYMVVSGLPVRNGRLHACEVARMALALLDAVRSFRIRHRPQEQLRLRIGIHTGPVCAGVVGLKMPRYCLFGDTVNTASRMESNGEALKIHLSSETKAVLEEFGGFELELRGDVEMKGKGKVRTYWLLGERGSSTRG
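HEK293 cells stably expressing human Npr1 and cGMP GloSensor pGS-40F, loaded 2 h with 2% GloSensor reagent, given compound 30 min at room temperature. Luminescence read before and 20 min after 0.1 nM hNppA.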
3T3 cytotox = cytotoxic compounds in NIH 3T3 cells; NIH 3T3 viability, CellTiter-Glo ATP luminescence, 48-72 h; Potency, µM (doses to about 96.7 µM), hits mostly inhibitors; actives 4.3% (n = 94,000); active = well fitted curve in the direction sought with a large enough effect; inconclusive = small, poorly fitted or top-dose-only effect, or another doubt; inactive = no such curve, though single readings can be large; an effect the other way counts as inactive or inconclusive; also: nearly all actives have a fitted effect of over 55% in size
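Viability of NIH 3T3 cells after 48 or 72 hr compound treatment at 37 °C was assessed by CellTiter-Glo, with luminescence imaged following a 10 min room-temperature step.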
Luciferase inh = inhibitors of firefly (Photinus pyralis) luciferase | purified P. pyralis luciferase, luminescence, biochemical | Potency, µM (titrated, usually from 115 µM), most hits filed as inhibitors | actives 2.5% (n = 76,000); active = well fitted curve in the direction sought with a large enough effect; inconclusive = small, poorly fitted or top-dose-only effect, or another doubt; inactive = no such curve, though single readings can be large; an effect the other way counts as inactive or inconclusive; also: nearly all actives have a fitted effect of over 65% in size
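Luminescence read by CCD imager after adding enzyme (10nM final) to wells holding compound, titrated in qHTS. Substrates 10uM each D-luciferin and ATP; buffer 50mM Tris acetate pH 7.5, 10mM Mg acetate, Tween-20, BSA.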
HEK293 tox = HEK 293 cell cytotoxicity. HEK 293 viability, ATP luminescence (CellTiter-Glo), 48-72 h. Potency, µM (highest dose often 115 µM), actives largely listed as inhibitors. actives 6.6% (n = 94,000). AID 1345083; active = well fitted curve in the direction sought with a large enough effect; inconclusive = small, poorly fitted or top-dose-only effect, or another doubt; inactive = no such curve, though single readings can be large; an effect the other way counts as inactive or inconclusive; also: nearly all actives have a fitted effect of over 60% in size
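Luminescence from cellular ATP, measured with CellTiter-Glo, indicates HEK 293 viability. Cells plated at 250 cells/well are treated with compound for 48 or 72 hr at 37 degree Celsius before reagent addition.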
Npr1 antag conf = confirmation of human Npr1 natriuretic peptide receptor antagonists; shares compounds with hNpr1 antagonist; HEK293 hNpr1 cGMP GloSensor luminescence, ANP-stimulated; Potency, µM (titrated, usually from 57.6 µM), actives largely listed as inhibitors; actives 76% (n = 1,400); AID 1347044; also: nearly all actives have a fitted effect of over 70% in size
Npr2 selectivity = hNpr2 antagonism, selectivity versus Npr1; HEK293 hNpr2 GloSensor cGMP luminescence, CNP-stimulated; Potency, µM (highest dose often 57.6 µM), most hits filed as inhibitors; shares compounds with hNpr1 antagonist; actives 67% (n = 1,400); also: nearly all actives have a fitted effect of over 70% in size
FLuc inh counter = inhibits firefly luciferase, false Npr1 antagonist flag. Potency, µM (doses to about 57.6 µM), most hits filed as inhibitors. purified FLuc enzyme, luminescence, Km substrate. shares compounds with hNpr1 antagonist. actives 0.7% (n = 1,400). AID 1347047; active = well fitted curve in the direction sought with a large enough effect; inconclusive = small, poorly fitted or top-dose-only effect, or another doubt; inactive = no such curve, though single readings can be large; an effect the other way counts as inactive or inconclusive
GloSensor cGMP = reduces cGMP signal in GloSensor control cells; shares compounds with hNpr1 antagonist; HEK293 GloSensor cGMP, SNP-stimulated, luminescence; AID 1347051; actives 69% (n = 1,400); Potency, µM (series often up to 57.6 µM), hits mostly inhibitors; also: nearly all actives have a fitted effect of over 70% in size
Of the large screens only hits and unclear results are named; the others gave an inactive call (follow-up assays come after a bar, where shown). This is a sample that favours compounds with a hit; in the whole collection about 11% have one here. Unless noted, calls follow the shape of the full dose curve.

COc1ccccc1Oc1ncccc1CNC(=O)c1cccnc1C	none
COc1nccc(N2CCC(CC(=O)NCc3ccccc3F)CC2)n1	hNpr1 antagonist inconclusive, 3T3 cytotox inconclusive, HEK293 tox inconclusive | Npr1 antag conf inconclusive | Npr2 selectivity inconclusive | FLuc inh counter inactive | GloSensor cGMP inconclusive
COCc1ccc2c(c1)c(OC(C)(C)C(=O)NCc1ccncc1)nn2Cc1cccnc1	3T3 cytotox inconclusive
CC(C)CC(=O)N1CCCC(c2noc(COc3ccccc3F)n2)C1 (centres undefined)	3T3 cytotox inconclusive, HEK293 tox inconclusive
O=C(Cc1c[nH]c2ncc(-c3cccc(O)c3)cc12)N1CCOCC1	3T3 cytotox inconclusive, HEK293 tox inconclusive
O=C(c1ccccn1)N1CCN(Cc2ccccc2-c2cccnc2)CC1	none (no result: hNpr1 antagonist, Luciferase inh)
O=C(CCC1CCCC1)N1CCC(Cc2nc(C3CCOCC3)no2)CC1	hNpr1 antagonist 10µM, 3T3 cytotox inconclusive, HEK293 tox inconclusive | Npr1 antag conf 12µM | Npr2 selectivity 17µM | FLuc inh counter inactive | GloSensor cGMP 12µM
COc1ccc(-c2noc(CC3CCN(C(=O)CCCc4ccccc4)CC3)n2)cc1	hNpr1 antagonist inconclusive, 3T3 cytotox inconclusive, HEK293 tox 28µM | Npr1 antag conf 17µM | Npr2 selectivity 19µM | FLuc inh counter inactive | GloSensor cGMP 19µM
Cn1cc(CC(=O)N2CCCc3ncc(C(=O)NCCN4CCCC4)cc32)c2ccccc21	3T3 cytotox inconclusive
O=C(C1CCCC1)N1CCC(CCOc2ccc(F)cc2)C1 (centres undefined)	hNpr1 antagonist inconclusive, 3T3 cytotox inconclusive, HEK293 tox inconclusive | Npr1 antag conf inconclusive | Npr2 selectivity inconclusive | FLuc inh counter inactive | GloSensor cGMP 22µM
COc1cccc(NC(=O)N2CCOC(CN(CC(C)C)C(=O)c3cccc(OC)c3)C2)c1 (centres undefined)	HEK293 tox inconclusive
O=C(NC1CCN(Cc2cccc(-c3cccs3)c2)CC1)c1ccc(Cl)cc1	HEK293 tox inconclusive (no result: hNpr1 antagonist, Luciferase inh)
O=C(NCCc1cnc[nH]1)C1CCN(C2CCCCC2)CC1	none
COc1ccc(-c2noc(CC3CCN(C(=O)c4cc(Cl)ccc4F)CC3)n2)cc1	hNpr1 antagonist 7.1µM, 3T3 cytotox inconclusive, HEK293 tox 40µM | Npr1 antag conf 9.7µM | Npr2 selectivity 11µM | FLuc inh counter inactive | GloSensor cGMP 9.7µM
O=C1c2cnc(-c3ccncc3)nc2OCCN1c1ccccc1	Luciferase inh inconclusive, HEK293 tox inconclusive
CCCN1C(=O)CCc2cc(NC(=O)CCOC)ccc21	none
N#Cc1cccc(C(=O)N2CCCCCCNC(=O)[C@@H]3C[C@@H](c4nc(-c5cccnc5)no4)C[C@@H]32)c1	none
O=C(c1cccnc1OC1CCN(S(=O)(=O)c2ccccc2)C1)N1CCCCC1 (centres undefined)	none
COc1ccc(-c2noc(CC3CCN(C(=O)c4cc(F)ccc4F)CC3)n2)cc1	hNpr1 antagonist 7.1µM, 3T3 cytotox inconclusive, HEK293 tox inconclusive | Npr1 antag conf 6.9µM | Npr2 selectivity 6.9µM | FLuc inh counter inactive | GloSensor cGMP 4.3µM
Cn1cnnc1CC1CCN(C(=O)CCc2ccccc2)CC1	none (no result: hNpr1 antagonist, Luciferase inh)
Cc1ccc(NC(=O)N2CCC3(CC2)CC(Cc2nc(-c4ccccc4)no2)CCO3)cc1C (centres undefined)	hNpr1 antagonist 10µM, 3T3 cytotox inconclusive, HEK293 tox inconclusive | Npr1 antag conf 12µM | Npr2 selectivity 15µM | FLuc inh counter inactive | GloSensor cGMP 12µM
C=CCNC(=O)c1cc2cccnn2n1	Luciferase inh inconclusive
Cc1ccc(C2=NC3(CCN(C(=O)c4ccc5[nH]ccc5c4)CC3)ON2)cc1	3T3 cytotox inconclusive, Luciferase inh inconclusive, HEK293 tox inconclusive
COc1ccc(CN2CCn3c(nn(-c4ccc([N+](=O)[O-])cc4)c3=O)C2)cc1	hNpr1 antagonist 11µM, 3T3 cytotox inconclusive, HEK293 tox inconclusive | Npr1 antag conf 22µM | Npr2 selectivity 22µM | FLuc inh counter inactive | GloSensor cGMP 22µM
O=[S+]([O-])(Nc1ccccc1)c1ccc2c(c1)OCCN(Cc1cccnc1)C2	hNpr1 antagonist 22µM, 3T3 cytotox inconclusive, HEK293 tox inconclusive | Npr1 antag conf 40µM | Npr2 selectivity inconclusive | FLuc inh counter inactive | GloSensor cGMP 40µM
O=C(c1ccncc1)N1CCN(Cc2ccccc2-c2cccnc2)CC1	none (no result: hNpr1 antagonist, Luciferase inh)
CC(C)Oc1ccc(CN2C[C@@H](CO)[C@H](c3ccncc3)C2)cc1	hNpr1 antagonist 11µM, HEK293 tox 40µM | Npr1 antag conf inconclusive | Npr2 selectivity inconclusive | FLuc inh counter inactive | GloSensor cGMP 27µM
COc1cc(F)cc(-c2cnc3[nH]cc(CC(=O)N4CCOCC4)c3c2)c1	hNpr1 antagonist 6.3µM, 3T3 cytotox inconclusive, HEK293 tox inconclusive | Npr1 antag conf 3.1µM | Npr2 selectivity 18µM | FLuc inh counter inconclusive | GloSensor cGMP 7.9µM
CCC(O)c1cc2n(n1)CCN(Cc1nnc(-c3cccc(F)c3)o1)C2 (centres undefined)	none
COc1ccc(-c2noc(CC3CCN(C(=O)c4ccc5c(c4)OCO5)CC3)n2)cc1	hNpr1 antagonist 2.8µM, 3T3 cytotox inconclusive, HEK293 tox inconclusive | Npr1 antag conf 5.4µM | Npr2 selectivity 6.1µM | FLuc inh counter inactive | GloSensor cGMP 4.8µM
CC(C)c1ccc(CN2CC(Oc3ccccc3C(=O)NC3CC3)C2)cc1	3T3 cytotox inconclusive, HEK293 tox inconclusive
CC(C)CNC(=O)C1CCc2sc(C(=O)N3CCCCCC3)cc2C1 (centres undefined)	3T3 cytotox inconclusive, HEK293 tox inconclusive
CCOc1ccc(CC(=O)N2CCC(Cc3nc(-c4ccc(OC)cc4)no3)CC2)cc1	hNpr1 antagonist 4.5µM, 3T3 cytotox inconclusive, HEK293 tox inconclusive | Npr1 antag conf 2.7µM | Npr2 selectivity 3.9µM | FLuc inh counter inactive | GloSensor cGMP 3.4µM
O=C(NCCNC(=O)c1ccc(-c2cncnc2)cc1)Nc1ccccc1F	none (no result: hNpr1 antagonist, Luciferase inh)
COCCNC(=O)c1cc(-c2cccnc2)nc2c1cnn2C	3T3 cytotox inconclusive (no result: hNpr1 antagonist, Luciferase inh)
